From the supplement of paper PMC3545927
This is one part of the list. How many sequences the whole screen found active is unknown.

Molecular target: furin, P09958
Test: furin cleavage Z-score vs untreated control; higher = more cleavage, active = 3.5 or more, inactive = 1 or less, 8 variable residues between constant flanks
Outline: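 Furin cleavage was scored on 8-mer peptides joined to a cDNA oligonucleotide and bound to magnetic beads at the N-terminus. Digestion with purified furin (1:10 enzyme:substrate, 0.01 ml, 50 mM HEPES pH 7.5, CaCl2, NaCl) lasted 7.5, 15 or 30 min. Freed DNA was tagged with adapters by PCR, sequenced and counted; the cleavage Z-score is the lowess-adjusted log count versus furin-free reactions, scaled by median absolute deviation.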

Measured: furin cleavage Z-score

Chain of furin, P09958 (P09958 whole entry): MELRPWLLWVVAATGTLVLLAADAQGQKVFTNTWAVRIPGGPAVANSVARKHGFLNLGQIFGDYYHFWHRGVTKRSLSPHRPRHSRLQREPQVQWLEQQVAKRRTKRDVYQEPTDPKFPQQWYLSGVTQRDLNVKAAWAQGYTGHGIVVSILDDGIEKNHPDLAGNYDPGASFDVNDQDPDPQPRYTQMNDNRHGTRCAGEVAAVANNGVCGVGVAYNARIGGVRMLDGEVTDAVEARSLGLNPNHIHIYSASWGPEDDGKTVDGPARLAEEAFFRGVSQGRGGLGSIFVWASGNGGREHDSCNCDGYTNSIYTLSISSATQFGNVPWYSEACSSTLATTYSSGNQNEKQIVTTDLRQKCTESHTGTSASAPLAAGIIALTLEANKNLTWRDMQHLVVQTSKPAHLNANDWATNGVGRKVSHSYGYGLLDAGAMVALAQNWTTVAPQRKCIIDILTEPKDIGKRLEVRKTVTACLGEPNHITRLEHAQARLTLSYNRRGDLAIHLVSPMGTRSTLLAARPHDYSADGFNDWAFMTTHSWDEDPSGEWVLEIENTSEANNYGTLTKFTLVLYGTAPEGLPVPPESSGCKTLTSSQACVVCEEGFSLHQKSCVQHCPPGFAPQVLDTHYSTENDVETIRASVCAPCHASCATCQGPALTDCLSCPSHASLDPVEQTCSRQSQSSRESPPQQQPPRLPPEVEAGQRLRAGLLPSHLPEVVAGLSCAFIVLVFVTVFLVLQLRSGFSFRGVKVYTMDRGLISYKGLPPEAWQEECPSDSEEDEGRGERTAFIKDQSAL

CADSDAESYSAGNASASA [HC1350]
inactive: 7.5 min -0.915 | 15 min -2 | 30 min -1.07

CAHTPCSAHLAGNASASA [HC2475]
inactive: 7.5 min -0.788 | 15 min -1.31 | 30 min -0.643

CARPARSVSKAGNASASA [FS-2498]
active: 7.5 min 4.36 | 15 min 6.03 | 30 min 6.77

CAAQKRSVGSAGNASASA [FS-2626]
inactive: 7.5 min 0.58 | 15 min 0.683 | 30 min -0.853

CARPARLVPAAGNASASA [FS-2398]
inactive: 7.5 min -0.162 | 15 min -1.02 | 30 min -0.581

CARPARSVGSAGNASASA [FS-2736]
active: 7.5 min 6.91 | 15 min 7.69 | 30 min 6.7

CARPARSGGPAGNASASA [FS-2735]
inactive: 7.5 min -0.759 | 15 min -1.01 | 30 min -0.741

CATHSRKKRQAGNASASA [FS-201]
active: 7.5 min 8.08 | 15 min 7.91 | 30 min 8.14

CAWNKRKKRQAGNASASA [FS-968]
active: 7.5 min 13.9 | 15 min 14.4 | 30 min 10.5

CAKKHKKKRVAGNASASA [FS-1538]
inactive: 7.5 min -1.41 | 15 min -0.885 | 30 min 0.391

CAEMKRKKRVAGNASASA [FS-1521]
active: 7.5 min 6.73 | 15 min 7.44 | 30 min 8.54

CASTPCSDHLAGNASASA [HC2531]
inactive: 7.5 min 0.0703 | 15 min 0.929 | 30 min -0.421

CARPARYRRGAGNASASA [FS-861]
active: 7.5 min 11.5 | 15 min 11.1 | 30 min 8.69

CAKPARYRRGAGNASASA [FS-813]
active: 7.5 min 12.3 | 15 min 12.4 | 30 min 9.69

CARPARDEGGAGNASASA [FS-2050]
inactive: 7.5 min -0.0204 | 15 min -1.47 | 30 min -0.304
